Pf growth 96h = Primary qHTS for delayed death inhibitors of the malarial parasite plastid, 96 hour incubation. P. falciparum luciferase reporter growth, 96 h. Potency, µM (doses to about 28.7 µM), inactives show top-dose activity change, negative = inhibition, hits mostly inhibitors. hit rate 6.9% among 320,000. AID 504834, 2011; further: on the % scale 0 is the no-effect control and ±100 the full control effect
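P. falciparum expressing integrated firefly luciferase, in erythrocytes at 2% hematocrit, 0.05% parasitemia, incubated with compounds 96 h at 37 C, 5% CO2. Growth inhibition read as loss of luminescence; two-generation exposure targets delayed-death apicoplast inhibitors.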
SARS PLpro yeast = qHTS of Yeast-based Assay for SARS-CoV PLP. hit rate 0.19% among 330,000. Potency, µM (titrated, usually from 32.9 µM), inactives show at the highest dose activity, positive = growth rescue, actives largely listed as activators. AID 485353, 2010. S. cerevisiae expressing SARS-CoV PLpro, growth rescue; calls by dose curve; further: 0% is about no effect; nearly all actives have a fitted effect of over 55% in size
HCV inh = qHTS Assay for Inhibitors of Hepatitis C Virus (HCV). Potency, µM (top dose mostly 41.8 µM), for the others: top-dose activity change, negative = inhibition, actives largely listed as inhibitors. hit rate 3.4% among 340,000. Huh7.5.1 HCVcc-Cre infection, luciferase reporter, 44 h. AID 651820, 2012; further: on the % scale 0 is the no-effect control and ±100 the full control effect
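Infectious HCV cell culture screen: compound-treated cells (1,000/well, pre-plated 4 h) are infected with HCVcc-Cre at roughly 0.5 moi and grown 44 h. Infection is quantified by luciferase signal after 15 min substrate incubation at room temperature.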
Pf growth 48h = Primary qHTS for delayed death inhibitors of the malarial parasite plastid, 48 hour incubation; P. falciparum luciferase growth in erythrocytes, 48 h; AID 504832, 2011; Potency, µM (series often up to 28.7 µM), for inactives: at the top dose activity change, negative = inhibition, hits mostly inhibitors; hit rate 5.9% among 310,000; further: on the % scale 0 is the no-effect control and ±100 the full control effect
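Parasite viability was followed by luminescence of a genomically integrated firefly luciferase. Cultures held 0.1% parasitemia at 2% hematocrit (final), incubated under 5% CO2 at 37 C.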
AMA1-RON2 inh = qHTS for Inhibitors of AMA1-RON; Towards Development of Antimalarial Drug Lead: Primary Screen. Plasmodium falciparum AMA1 (3D7) - RON2 peptide interaction. AlphaScreen AMA1-biotinylated RON2 peptide binding. Potency, µM (titrated, usually from 58.2 µM), for the others: at the top dose activity change, negative = inhibition, most hits filed as inhibitors. hit rate 0.2% among 360,000. AID 720542, 2013;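 further: 0% = vehicle wells and -100% = peptide control; nearly all actives have a fitted effect of over 45% in size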
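AMA1 (3D7) with his tag at 25 nM final met compounds first, then biotinylated RON2 peptide at 25 nM; detection used donor plus acceptor beads, 10 µg/mL apiece, read by AlphaScreen after 30 min at room temperature.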
NS1 function inh = qHTS Assay for Inhibitors of Influenza NS1 Protein Function | Potency, µM (series often up to 46.1 µM), inactives show top-dose activity, positive = more growth | hit rate 0.4% among 270,000 | AID 2326, 2010; calls by dose curve; further: actives are rising curves; nearly all actives have a fitted effect of over 50% in size
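Growth recovery, yeast-based: influenza A NS1 expressed in S. cerevisiae causes slow growth, and suppressors are detected by OD600. The parent strain without NS1 is used as positive control.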
The depositor's hits bear a star; ? = inconclusive; / = no result given; [ ] = remark or other dose. Most compounds without a hit are left out; they make up all but 12% or so of the library. Unless noted, the call rests on the fitted dose curve; in most records, active means well fitted curve in the direction sought with a large enough effect; inconclusive means small, poorly fitted or top-dose-only effect, or another doubt; inactive means no such curve, though single readings can be large; an effect the other way counts as inactive or inconclusive. Potency means the concentration at half of the fitted maximal effect.

SMILES	Pf growth 96h	SARS PLpro yeast	HCV inh	Pf growth 48h	AMA1-RON2 inh	NS1 function inh
COc1ccc(C(=O)Nc2ccccc2N2CCN(C(=O)C(C)C)CC2)cc1Cl	-29%	-20%	?	12µM*	14%	-11%
Oc1ccc2ccccc2c1CN1CCN(c2ccccc2)CC1	?	4%	10%	8.3µM*	-10%	-47%
O=C1C=C(c2ccc(C(=O)O)c(Cl)c2)C[C@@H](c2ccc3c(c2)OCO3)C1	/	-1%	13%	/	-18%	/
CC(C)(C)NC(=O)N1CCN(c2nc3ccc(Cl)cc3s2)CC1	39%	0%	13µM*	5%[0.00184 µM]	3%	-6%
O=c1c2ccccc2nc(-c2ccccc2)n1CCCn1ccnc1	?	-3%	3%	-20%	-11%	-1%
CC1CCCCN1c1ccc(N)cc1C(N)=O (stereo unspecified)	-6%	-1%	8%	?	-9%	-8%
CN(C)C1C(=O)C(C(N)=O)=C(O)C2(O)C(=O)C3=C(O)c4c(O)cccc4C(C)(O)C3C(O)C12 (stereo unspecified)	2.6µM*	-14%	5%	?	?	8%
COc1cccc2[nH]c3c(N4CCN(Cc5ccc6c(c5)OCO6)CC4)ncnc3c12	10%	1%	/	?	/	-18%
CCC(CO)NC(=O)c1ccccc1C(F)(F)F (stereo unspecified)	33%	0%	14%	12%	-8%	-1%
O=S(=O)(NC1CCCC1)c1ccc(F)cc1F	/	/	/	/	-2%	/
Cn1cccc1Cc1nnc(SCC(=O)Nc2cccc(Cl)c2)n1-c1ccc(F)cc1	8.3µM*	15%	1%	?	0%	-97%
CC1(C)CC(=O)c2cc(OCC(=O)N3CCCCCC3)ccc2O1	13µM*	10%	6%	?	1%	-4%
O=[N+]([O-])c1ccc(Cc2ccccn2)cc1	?	-8%	18%	-3%	-4%	/
c1ccc(-n2cc(CN3CCCC3)c(-c3ccc4c(c3)OCO4)n2)cc1	?	-1%	-9%	5.2µM*	-3%	0%
CC(C)C(=O)N1CCN(c2ccccc2NC(=O)c2ccc3c(c2)OCCO3)CC1	/	/	7%	/	25%	/
CC(=O)c1cccc(CN2CCC(C(=O)Nc3ccc(-c4cccc(C)c4)cc3)CC2)c1	-29%	-3%	?	4.1µM*	-1%	-30%
C=C1SC(=Nc2ccccc2Cl)N(C(=O)c2sc3ccccc3c2Cl)C12CCCCC2	?	-1%	/	5.9µM*	/	-2%
Cc1ccccc1C(=O)OCCN(C)Cc1ccccc1	25%	1%	-2%	21%	?	4%
CCCN1CCN(CCNC(=O)Nc2ccccc2Cl)CC1	?	-2%	13%	23%	-11%	0%
COc1ccc(-n2c(SCC(=O)C(C)(C)C)nc3c(sc(=S)n3-c3ccccc3)c2=O)c(OC)c1	0%	1%	?	2.1µM*	3%	?
O=C(Nc1ccon1)c1sc2cc(F)ccc2c1Cl	-8%	-13%	4%	158%	0%	4%
O=C(COC(=O)C1CC2CCCC(C1)C2=O)NNC(=O)c1ccccc1F (stereo unspecified)	40%	-2%	22%	-11%	49%	/
